Screening results: PubChem BioAssay, National Center for Advancing Translational Sciences (NCATS)
SW480 rereplic: DNA re-replication induction in SW480 cells. SW480 DNA re-replication, Hoechst DNA content imaging, 48 h. Potency, µM (highest dose often 46.1 µM), without a hit: at the highest dose re-replication activation, most hits filed as activators. 340,000 tested, 1.8% active; note: potency is the fitted concentration of half-maximal effect; % of control where 0% means no effect; nearly all actives have a fitted effect of over 55% in size
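Image-based read-out: total Hoechst fluorescence of nuclei (405 nm excitation, 500-530 nm emission), with hits raising the fraction of high-intensity nuclei. SW480 colon cells incubated 48 hr with compounds at 37 C.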
KB-V1 cytotox: KB-V1 MDR subline cytotoxicity; KB-V1 MDR cells viability, CellTiter-Glo, 72 h; Potency, µM (titrated, usually from 46.1 µM), hits mostly cytotoxic; 400,000 tested, 3.4% active; AID 1347076; note: potency is the fitted concentration of half-maximal effect; % is set by controls: 0 for no effect and ±100 for the full control effect; nearly all actives have a fitted effect of over 60% in size
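Potencies derive from concentration-effect curves fitted to normalized luminescence (CellTiter-Glo) of KB-V1 cells treated for 72 h at 37 degrees C in phenol-red-free DMEM containing 10% FBS.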
KCNH2 3.1 inh: KCNH2 3.1 (human) potassium channel inhibition; 340,000 tested, 0.95% active; activity change, % (tested at about 1.8 µM); AID 720553; U2OS KCNH2 3.1, thallium flux FluxOr; hits give low values;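 active = maximum activity change below -70%; inconclusive = maximum activity change from -70% to -50%; inactive = maximum activity change above -50%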;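 note: thallium influx rate constant from kinetic fluorescence after stimulation buffer; % is set by controls: 0 for no effect and ±100 for the full control effect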
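Thallium flux via FluxOr fluorescence (Red40 quencher, 45 min loading) in U2OS cells virally expressing the KCNH2 3.1 isoform (1.77 x 10^8 /mL virus, overnight at 37 C). Rate constants from 2-min kinetic reads post-stimulation, normalised to positive and negative controls.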
KB-3-1 cytotox: KB-3-1 parental cell cytotoxicity | KB-3-1 viability, CellTiter-Glo ATP luminescence, 72 h | Potency, µM (doses to about 46.1 µM), actives largely listed as cytotoxic | 400,000 tested, 1.4% active | AID 1347075; note: potency is the fitted concentration of half-maximal effect; % is set by controls: 0 for no effect and ±100 for the full control effect; nearly all actives have a fitted effect of over 60% in size
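Here the drug-naive KB-3-1 line serves as comparator for MDR sub-line selectivity; cells received compound titrations, 72 h at 37 °C, then CellTiter-Glo readout.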
hERG WT inh: inhibitors of human wildtype KCNH2 potassium channel; AID 720551; activity change, % at 1.84 µM; Q12809; U2OS, BacMam KCNH2, thallium flux FluxOr; hits give low values; 340,000 tested, 0.37% active;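 active = maximum activity change below -70%; inconclusive = maximum activity change between -70% and -50%; inactive = maximum activity change above -50%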; note: % is set by controls: 0 for no effect and ±100 for the full control effect
Target sequence (Q12809 whole entry, looked up): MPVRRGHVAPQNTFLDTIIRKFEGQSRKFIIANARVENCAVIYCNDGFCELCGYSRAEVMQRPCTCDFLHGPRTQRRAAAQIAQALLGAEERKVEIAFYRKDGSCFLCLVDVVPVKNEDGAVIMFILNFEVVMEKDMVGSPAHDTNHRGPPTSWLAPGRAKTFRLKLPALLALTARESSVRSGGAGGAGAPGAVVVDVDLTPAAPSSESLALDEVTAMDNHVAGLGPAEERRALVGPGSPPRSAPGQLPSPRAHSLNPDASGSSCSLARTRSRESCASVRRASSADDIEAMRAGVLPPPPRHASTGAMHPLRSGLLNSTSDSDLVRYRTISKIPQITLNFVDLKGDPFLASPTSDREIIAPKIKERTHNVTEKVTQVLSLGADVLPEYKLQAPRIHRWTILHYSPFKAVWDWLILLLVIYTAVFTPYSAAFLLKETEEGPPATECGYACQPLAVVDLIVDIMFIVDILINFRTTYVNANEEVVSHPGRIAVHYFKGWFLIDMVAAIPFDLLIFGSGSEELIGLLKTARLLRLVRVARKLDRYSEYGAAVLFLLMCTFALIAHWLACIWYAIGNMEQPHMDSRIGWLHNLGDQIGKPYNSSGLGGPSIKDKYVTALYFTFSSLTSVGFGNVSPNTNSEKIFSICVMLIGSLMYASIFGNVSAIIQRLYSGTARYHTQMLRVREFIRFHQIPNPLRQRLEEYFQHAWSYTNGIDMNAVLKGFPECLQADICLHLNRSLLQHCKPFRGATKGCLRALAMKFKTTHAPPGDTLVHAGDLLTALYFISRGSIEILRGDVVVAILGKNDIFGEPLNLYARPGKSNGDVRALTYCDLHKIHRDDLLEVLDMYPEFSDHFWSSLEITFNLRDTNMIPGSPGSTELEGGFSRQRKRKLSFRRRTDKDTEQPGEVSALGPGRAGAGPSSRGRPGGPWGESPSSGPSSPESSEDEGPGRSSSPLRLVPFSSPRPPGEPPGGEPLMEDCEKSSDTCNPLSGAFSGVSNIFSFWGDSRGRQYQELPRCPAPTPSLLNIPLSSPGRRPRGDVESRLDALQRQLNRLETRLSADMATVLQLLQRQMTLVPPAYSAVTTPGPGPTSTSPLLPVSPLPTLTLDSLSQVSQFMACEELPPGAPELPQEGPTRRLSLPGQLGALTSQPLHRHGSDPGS
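U2OS cells were transduced with wild-type KCNH2 virus (2.03 x 10^8 / mL) for 4 h at room temperature, then cultured overnight at 37 C. Thallium flux was read with FluxOr dye. Rate constants were normalized to DMSO controls.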
MCF10A rerep: DNA re-replication induction in MCF 10a cells. MCF 10A DNA re-replication, Hoechst nuclear intensity, 48 h. AID 624296. Potency, µM (top dose mostly 46.1 µM), for inactives: at the highest dose activity, positive = re-replication, actives largely listed as activators. 350,000 tested, 2.9% active; note: potency is the fitted concentration of half-maximal effect; % of control where 0% means no effect; nearly all actives have a fitted effect of over 50% in size
* = called active by the depositor; ! = not active in a repeat; [ ] = remark or other dose. The list is not random: actives were taken first. Their share in the collection is about 7.6%. Unless noted, calls come from the whole dose curve; as a rule, active = well fitted curve in the direction sought with a large enough effect; inconclusive = small, poorly fitted or top-dose-only effect, or another doubt; inactive = no such curve, though single readings can be large; an effect the other way counts as inactive or inconclusive.

`CC(=O)NC(c1cccc(F)c1)c1nc(-c2cccc(C(C)C)c2)cs1` (stereo not drawn) gave KB-V1 cytotox inactive and KB-3-1 cytotox inactive.
CCOc1ccccc1C1CC(=O)NC(C)=C1C(=O)OC1CCCCCC1 (stereo not drawn) was read as KB-V1 cytotox inactive and KB-3-1 cytotox inactive.
CC(C)c1ccc(S(=O)(=O)N2CCN(C(C)C(=O)N3CCCC3)CC2)cc1 (stereo not drawn) was read as SW480 rereplic 0%, KB-V1 cytotox 26µM*, KCNH2 3.1 inh 10, KB-3-1 cytotox inactive, hERG WT inh -17 and MCF10A rerep 2%.
Cc1nn(-c2ccc(F)cc2)c(Cl)c1/C=C1\C(=O)Nc2ccccc21 was read as SW480 rereplic inconclusive, KB-V1 cytotox 13µM*, KCNH2 3.1 inh -6, KB-3-1 cytotox inconclusive, hERG WT inh -4 and MCF10A rerep 8.2µM*.
CCOC(=O)c1c(-c2ccc(OC)cc2)nc2nonc2c1N was read as SW480 rereplic -12%, KB-V1 cytotox 13µM*, KCNH2 3.1 inh -20, KB-3-1 cytotox inconclusive, hERG WT inh -1 and MCF10A rerep -5%.
`CC(=O)O[C@H]1C(=O)[C@@]2(C)[C@H]([C@H](OC(=O)c3ccccc3)[C@]3(O)C[C@H](OC(=O)[C@H](O)[C@@H](NC(=O)c4ccccc4)c4ccccc4)C(C)=C1C3(C)C)[C@]1(OC(C)=O)CO[C@@H]1C[C@@H]2O` gave SW480 rereplic 2.6µM*, KB-V1 cytotox 13µM*!, KCNH2 3.1 inh 13, KB-3-1 cytotox 0.046µM*!, hERG WT inh -19 and MCF10A rerep inconclusive.
CC(=O)c1cccc(NC(=O)c2cccc3c(-c4cnn(C)c4)coc23)c1 was read as KB-V1 cytotox inconclusive and KB-3-1 cytotox inactive.
For N#Cc1ccccc1CSc1nnc(-c2ccc(Br)cc2)o1 the results were KB-V1 cytotox inactive and KB-3-1 cytotox inactive.
Screening O=c1cc(O)c2c(=O)n(C3CCCCC3)c3ccccc3c2o1 returned SW480 rereplic 0%, KB-V1 cytotox 4.1µM*, KCNH2 3.1 inh 5, KB-3-1 cytotox inconclusive, hERG WT inh 10 and MCF10A rerep inconclusive.
Screening O=C(CSc1nc2ccccc2c(=O)n1-c1ccc(F)cc1F)c1c[nH]c2ccccc12 returned SW480 rereplic -4%, KB-V1 cytotox inactive, KCNH2 3.1 inh 0, KB-3-1 cytotox inactive, hERG WT inh -122* and MCF10A rerep inconclusive.
C[C@H](CO)N1C[C@H](C)[C@@H](CN(C)Cc2ccc(Cl)c(Cl)c2)Oc2c(NC(=O)Cc3ccccc3)cccc2C1=O was read as SW480 rereplic 9%, KB-V1 cytotox inactive, KCNH2 3.1 inh -78*, KB-3-1 cytotox inconclusive, hERG WT inh -15 and MCF10A rerep inconclusive.
`COc1ccc(S(=O)(=O)N(CCc2ccccc2)CC(=O)N/N=C/c2ccc3c(c2)OCO3)cc1` gave SW480 rereplic inconclusive, KB-V1 cytotox 4.6µM*, KCNH2 3.1 inh inconclusive, KB-3-1 cytotox inconclusive, hERG WT inh -7 and MCF10A rerep 1%.
O=C(NNC(=O)c1ccccc1Br)c1ccc(SCC2CCCO2)c([N+](=O)[O-])c1 (stereo not drawn) was read as SW480 rereplic 1%, KB-V1 cytotox 23µM*, KCNH2 3.1 inh -10, KB-3-1 cytotox inactive, hERG WT inh -6 and MCF10A rerep inconclusive.
CC(C)(C)[C@@H]1COC(=O)[C@H](Cc2ccc(F)cc2)C/C=C\C[C@@H](CC(=O)N(CCO)Cc2ccccc2)C(=O)N1 was read as SW480 rereplic 3%, KB-V1 cytotox inactive, KCNH2 3.1 inh -1, KB-3-1 cytotox inactive, hERG WT inh -11 and MCF10A rerep -22%.
`Cc1cc(C)cc(N2C(N)=NC(N)=NC2c2cccc(Cl)c2)c1` (stereo not drawn) gave SW480 rereplic -8%, KB-V1 cytotox inactive, KCNH2 3.1 inh 8, KB-3-1 cytotox inconclusive, hERG WT inh 0 and MCF10A rerep 9%.
Screening COc1ccc(OC)c(C2CC(c3ccccc3)=NN2C(=S)Nc2ccccc2)c1 (stereo not drawn) returned SW480 rereplic 4.6µM*, KB-V1 cytotox inactive, KCNH2 3.1 inh 3, KB-3-1 cytotox inactive, hERG WT inh 11 and MCF10A rerep 4.1µM*.
CCCCCC[n+]1ccccc1/C=C/c1ccc(N(C)C)cc1 was read as KB-V1 cytotox inactive and KB-3-1 cytotox inconclusive.
`CCC/C(C)=N/NC(=O)c1ccccc1O` gave SW480 rereplic 16%, KB-V1 cytotox inactive, KCNH2 3.1 inh -4, KB-3-1 cytotox inactive, hERG WT inh 18 and MCF10A rerep 4%.
Screening CCOC(=O)C(CC)/C(C)=N\NC(=O)c1ccccc1O (stereo not drawn) returned SW480 rereplic inconclusive, KB-V1 cytotox 2.1µM*, KCNH2 3.1 inh 8, KB-3-1 cytotox inconclusive, hERG WT inh 4 and MCF10A rerep inconclusive.
O=C(COC(=O)CCN1C(=O)C2CC=CCC2C1=O)NCCc1ccc(F)cc1 (stereo not drawn) was read as SW480 rereplic 2%, KB-V1 cytotox inconclusive, KCNH2 3.1 inh 3, KB-3-1 cytotox inactive, hERG WT inh -3 and MCF10A rerep 2%.
O=C(Nc1c(Cl)cc([N+](=O)[O-])cc1Cl)c1cc(Cl)ccc1O was read as KB-V1 cytotox inconclusive and KB-3-1 cytotox 0.73µM*.
`CC(Cc1cccs1)NC(=S)Nc1ccc(Cl)c(Cl)c1` (stereo not drawn) gave SW480 rereplic 17%, KB-V1 cytotox inactive, KB-3-1 cytotox inactive, hERG WT inh -8 and MCF10A rerep inconclusive.
Screening COc1cccc(Cn2c(NCc3cccnc3)nc3c2c(=O)n(C)c(=O)n3C)c1 returned SW480 rereplic -2%, KB-V1 cytotox inactive, KCNH2 3.1 inh -18, KB-3-1 cytotox 3.7µM*, hERG WT inh 15 and MCF10A rerep 2%.
`O=C(NCc1ccc(F)cc1)C1CCN(S(=O)(=O)c2ccc3c(c2)OCCCO3)CC1` gave SW480 rereplic 2%, KB-V1 cytotox inconclusive, KCNH2 3.1 inh 2, KB-3-1 cytotox inactive, hERG WT inh 4 and MCF10A rerep 11%.
`COc1ccc(S(=O)(=O)Nc2ccc(Oc3ccsc3C(=O)O)cc2)cc1` gave SW480 rereplic 0%, KB-V1 cytotox inactive, KCNH2 3.1 inh 0, KB-3-1 cytotox inactive, hERG WT inh 4 and MCF10A rerep -2%.
Screening CCCc1cc(N2CCN(C(=O)c3ccco3)CC2)n2c(nc3ccccc32)c1C#N returned SW480 rereplic inconclusive, KB-V1 cytotox inactive, KCNH2 3.1 inh -8, KB-3-1 cytotox inactive, hERG WT inh -1 and MCF10A rerep 21µM*.
`O=C(C[n+]1cccc2cccc(O)c21)c1ccc(Br)cc1` gave KB-V1 cytotox inactive and KB-3-1 cytotox inactive.
Screening CC(C)c1ccc(NC(=O)C2Cc3c(-c4ccco4)ccnc3O2)cc1 (stereo not drawn) returned KB-V1 cytotox 21µM* and KB-3-1 cytotox inactive.
